Among all 100,000 compounds or so, about 4,200 (4.2%) were called active. Only a selection was taken, and actives are over-represented in it overall. A number with no mark means an inactive call.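 Rule for the calls: active = single-dose well whose peak fluorescence ratio is a statistical outlier from its plate by either plate-standardised score or position-corrected B-score; inactive = the rest.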

The target in this experiment is Voltage-dependent T-type calcium channel subunit alpha-1H (Homo sapiens) (UniProt O95180). The experiment in a line: Cav3.2 calcium influx blockers – cell-based, Fluo-4 calcium fluorescence, FDSS, MLSMR library, primary screen (AID 449739). Conditions: Cav3.2-expressing cells, at 10 µM, active compounds read low.
Sequence of Voltage-dependent T-type calcium channel subunit alpha-1H (Homo sapiens) (O95180 whole entry, looked up): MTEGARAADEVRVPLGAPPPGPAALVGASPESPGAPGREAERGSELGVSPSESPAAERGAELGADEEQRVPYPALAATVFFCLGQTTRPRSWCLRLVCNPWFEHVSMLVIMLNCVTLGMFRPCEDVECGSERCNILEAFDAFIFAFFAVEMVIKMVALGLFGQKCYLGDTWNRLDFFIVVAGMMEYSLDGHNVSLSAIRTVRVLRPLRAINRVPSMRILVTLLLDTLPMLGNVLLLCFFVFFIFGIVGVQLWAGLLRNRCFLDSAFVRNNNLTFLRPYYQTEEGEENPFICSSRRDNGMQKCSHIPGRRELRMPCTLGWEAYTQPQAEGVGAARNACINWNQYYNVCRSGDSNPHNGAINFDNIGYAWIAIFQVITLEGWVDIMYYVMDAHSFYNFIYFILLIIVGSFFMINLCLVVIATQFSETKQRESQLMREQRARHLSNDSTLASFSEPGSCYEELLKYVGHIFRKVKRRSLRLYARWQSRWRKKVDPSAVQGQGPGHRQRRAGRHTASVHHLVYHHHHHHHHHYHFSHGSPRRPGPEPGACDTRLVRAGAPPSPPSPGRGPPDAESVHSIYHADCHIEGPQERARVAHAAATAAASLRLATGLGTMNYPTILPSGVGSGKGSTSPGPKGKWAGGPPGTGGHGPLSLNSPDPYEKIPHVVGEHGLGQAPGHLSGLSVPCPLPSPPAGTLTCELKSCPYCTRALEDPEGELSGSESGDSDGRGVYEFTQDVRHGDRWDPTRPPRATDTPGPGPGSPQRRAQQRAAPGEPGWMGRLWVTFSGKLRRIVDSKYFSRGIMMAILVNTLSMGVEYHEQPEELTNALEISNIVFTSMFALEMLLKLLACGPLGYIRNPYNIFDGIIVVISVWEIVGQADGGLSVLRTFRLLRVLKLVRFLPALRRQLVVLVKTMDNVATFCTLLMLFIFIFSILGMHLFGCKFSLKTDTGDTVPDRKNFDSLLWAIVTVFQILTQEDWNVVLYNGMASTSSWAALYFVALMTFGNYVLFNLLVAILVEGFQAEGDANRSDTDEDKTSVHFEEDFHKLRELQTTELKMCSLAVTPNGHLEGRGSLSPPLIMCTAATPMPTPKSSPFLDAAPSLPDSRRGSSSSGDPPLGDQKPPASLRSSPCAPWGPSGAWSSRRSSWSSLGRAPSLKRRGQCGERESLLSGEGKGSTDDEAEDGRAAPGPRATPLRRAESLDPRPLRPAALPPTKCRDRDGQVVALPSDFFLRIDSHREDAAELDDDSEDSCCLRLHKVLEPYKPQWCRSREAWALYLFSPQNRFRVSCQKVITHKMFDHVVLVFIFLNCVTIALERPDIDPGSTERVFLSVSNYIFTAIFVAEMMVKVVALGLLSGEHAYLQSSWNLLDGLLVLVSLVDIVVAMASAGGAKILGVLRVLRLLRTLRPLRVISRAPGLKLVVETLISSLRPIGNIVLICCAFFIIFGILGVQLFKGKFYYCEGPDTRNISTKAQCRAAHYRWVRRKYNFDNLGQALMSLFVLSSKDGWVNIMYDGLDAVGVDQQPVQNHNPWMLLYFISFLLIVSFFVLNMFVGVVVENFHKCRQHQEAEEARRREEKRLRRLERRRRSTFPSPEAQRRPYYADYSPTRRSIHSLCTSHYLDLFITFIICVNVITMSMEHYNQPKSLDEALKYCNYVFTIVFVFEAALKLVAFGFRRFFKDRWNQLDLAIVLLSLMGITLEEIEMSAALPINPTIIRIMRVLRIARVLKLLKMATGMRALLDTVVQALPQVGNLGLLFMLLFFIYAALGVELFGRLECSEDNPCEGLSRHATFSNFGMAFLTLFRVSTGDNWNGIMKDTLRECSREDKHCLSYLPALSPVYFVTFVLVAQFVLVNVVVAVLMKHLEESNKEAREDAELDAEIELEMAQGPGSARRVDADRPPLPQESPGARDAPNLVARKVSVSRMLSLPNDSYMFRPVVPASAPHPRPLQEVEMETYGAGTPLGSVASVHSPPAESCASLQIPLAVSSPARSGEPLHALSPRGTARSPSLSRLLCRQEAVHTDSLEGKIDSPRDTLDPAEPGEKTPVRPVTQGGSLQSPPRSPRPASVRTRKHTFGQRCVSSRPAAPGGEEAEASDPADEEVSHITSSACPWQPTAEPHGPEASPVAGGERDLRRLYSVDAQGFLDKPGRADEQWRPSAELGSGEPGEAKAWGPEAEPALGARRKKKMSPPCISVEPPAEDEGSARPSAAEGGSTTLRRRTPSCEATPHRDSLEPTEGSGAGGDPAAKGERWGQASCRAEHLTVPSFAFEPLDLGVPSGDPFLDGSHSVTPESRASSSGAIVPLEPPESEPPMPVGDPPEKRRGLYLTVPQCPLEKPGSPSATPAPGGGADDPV
Consider `CC1=C(C(=O)Nc2ccccc2)C(c2ccco2)C(C#N)=C(SCC(N)=O)N1` (centres undefined), for which the B-score is -0.16.

With `O=C(C1=C[C@H](c2ccc(C(F)(F)F)cc2)C[C@H](OCc2ccc(CO)cc2)O1)N1CCN(Cc2ccccc2)CC1`, the B-score was -0.906.

For the compound `c1cnc(Nc2nc(-c3ccc4ccccc4c3)cs2)nc1`, the B-score was 0.515.

On to `COc1cccc(-c2cc(C(=O)N/N=C/c3ccc(OC)c(COC(C)=O)c3)c3ccccc3n2)c1`, for which the B-score was -0.321.

With `COC/C=C/C1=CC2=CC(=O)C(C)(OC(=O)CCC(=O)OC)C(=O)C2=CO1` (centres undefined), the B-score is -0.853.

Consider `C/C(=N\NC(=O)c1ccccc1C)c1ccc(N2CCOCC2)cc1`, for which the B-score is -0.0283.

As for `CC(C)Oc1ccc(CCc2n[nH]c(=S)n2Cc2ccccc2)cc1`, the B-score is -1.48.

Consider `O=c1c2ccccc2nc(N/N=C/c2ccccc2)n1O`, for which the B-score was -5.17 (active).

`O=C(c1cc2sccc2n1Cc1ccc(F)cc1)N1CCc2ccccc21`: the B-score is -3.42.

As to `Cc1ccc(C(=O)NNC(=O)OC(C)(C)C)c(Cl)c1`, the B-score was -0.27.

In the case of `O=C(Nc1ccc(Cl)c(Cl)c1)N1CC=C(c2ccccc2)CC1`, the B-score is -6.72 (active).

For the compound `O=C(COc1ccccc1)NCCc1nc2ccccc2[nH]1`, the B-score is 0.299.

Consider `Cc1sc(NC(=S)NC(=O)c2cccs2)nc1-c1ccc(CC(C)C)cc1`, for which the B-score was -0.0675.

Consider `Cc1cc(C)cc(N(CC(=O)NCC2CCCO2)S(=O)(=O)c2c(C)noc2C)c1` (centres undefined), for which the B-score is 0.883.

On to `C=CCn1c(SCC(=O)NCc2ccccc2)nnc1-c1cc(Br)ccc1O`, for which the B-score was -6.89 (active).

For the compound `CCOC(=O)CSC1=C(C#N)C(c2ccco2)C(C(=O)OCc2ccccc2)=C(C)N1` (centres undefined), the B-score is -3.01.

Regarding `COc1ccc2c(c1)CCNC2Cc1ccc(OC)c(O)c1` (centres undefined), the B-score was 0.0462.

With `C=CCn1c(SCC(=O)Nc2nc3ccccc3s2)nnc1-c1ccccc1O`, the B-score was -5.9 (active).

Regarding `O=C1c2ccccc2NC(c2ccc(-c3cccc(Cl)c3)o2)N1O` (centres undefined), the B-score is -6.09 (active).

For the compound `CCn1nc(C)c(NC(=O)/C=C/c2ccc(OC)c(COc3ccc(Br)cc3)c2)c1C`, the B-score was -3.94 (active).

With `CCN(CC)S(=O)(=O)c1cc([N+](=O)[O-])ccc1NNC(=O)Nc1ccccc1`, the B-score is -4.53 (active).

`O=C(Cn1c(=O)sc2ccccc21)Nc1ccc2c(c1)OCCO2`: the B-score was 0.666.

On to `O=C(O)CSCc1nc2ccccc2s1`, for which the B-score is 1.19.

On to `COC(=O)CCCC1=CC2=CC(=O)C(C)(OC(=O)c3cccs3)C(=O)C2=CN1CC1CC1` (centres undefined), for which the B-score was 1.17.

As for `CC(C)=CC(=O)Nc1nnc(-c2ccc(F)cc2)s1`, the B-score is 0.294.

Take `CCCCNC(=S)NNC(=O)c1cc(C)on1`: the B-score is 0.531.

For the compound `O=C(NC1=NCCS1)[C@H](Cc1ccccc1)N1C(=O)c2ccccc2C1=O`, the B-score was -0.0971.

In the case of `COc1ccc(Br)cc1/C=N/n1c(C)nnc1C`, the B-score is 0.564.

For the compound `C#CCOCCOCCOCCNc1nc(N2CCN(C(=O)[C@H](CCC(=O)O)n3cc(C(N)CO)nn3)CC2)nc(N2CCN(C(=O)[C@H](Cc3ccc(O)cc3)n3cc(C(N)[C@H](C)CC)nn3)CC2)n1` (some centres undefined), the B-score was -0.353.

Regarding `N#Cc1nc(Cc2cccc3ccccc23)oc1NCc1ccc2c(c1)OCO2`, the B-score was -7.29 (active).

In the case of `COc1ccc(C(=O)CSc2nnc(COc3ccccc3)n2Cc2ccco2)cc1`, the B-score was -4.51 (active).

Turning to `COc1ccc(OC)c(NC(=O)CN2CCN(C(=O)c3ccco3)CC2)c1`, the B-score was 1.23.

With `COc1ccc(CN2[C@@H](CC(=O)O)c3cc(F)ccc3S2(=O)=O)cc1`, the B-score is -2.11.

Turning to `Cc1nn2c(c1-c1ccccc1)N=C(c1ccco1)CC2c1ccccc1` (centres undefined), the B-score is -4.41 (active).

`CCCC(=O)NC(Nc1ccccc1OC)C(Cl)(Cl)Cl` (centres undefined): the B-score was 0.143.

Take `COC(=O)c1c(-c2cccs2)csc1NC(=O)CSc1ncnc2sc(C)c(C)c12`: the B-score was -0.978.

In the case of `CCOc1[nH]n(-c2ccc(Cl)cc2)c(=O)c1C=Nc1ccc(O)cc1`, the B-score was -0.0117.

For the compound `Cc1cc2ncn(CCCCOc3ccccc3)c2cc1C`, the B-score was -4.34 (active).

As to `CC(NC(=O)c1cc(-c2ccccc2)on1)c1ccccc1` (centres undefined), the B-score is 0.962.

Turning to `O=C(Nc1cccc(NC(=O)N2CCN(c3ccccc3)CC2)c1)N1CCN(c2ccccc2)CC1`, the B-score was -6.86 (active).

For `CC(NC(=O)Nc1ccccc1)C(c1cccs1)N1CCN(c2ccccc2)CC1` (centres undefined), the B-score was -0.634.

For the compound `O=C(ON=C1CCN(S(=O)(=O)c2ccccc2)CC1)c1ccc(Cl)cc1`, the B-score was 0.782.

Turning to `Nn1c(SCC(=O)NC(=O)NC2CCCC2)nnc1-c1ccccc1F`, the B-score was 0.0138.

On to `O=C(Nc1ccc(-c2csc(Nc3cccc(C(F)(F)F)c3)n2)cc1)c1cccc(C(F)(F)F)c1`, for which the B-score was 0.00365.

As for `C=CCn1c(-c2ccc(Cl)cc2)ccc(C#N)c1=O`, the B-score is -1.56.

For `Cc1cc(C)cc(OCC(=O)NNC(=O)c2cc3ccccc3oc2=O)c1`, the B-score was 0.0296.

With `C/C(=N/NC(=O)c1ccc(NC(=O)c2ccc(F)cc2)cc1)c1ccccc1`, the B-score is 0.425.

Regarding `C=C(C)C(=O)Nc1cccc(C2=NOC3(C2)C[C@H](C(N)=O)N(C(=O)C(c2ccccc2)c2ccccc2)C3)c1` (some centres undefined), the B-score was -0.703.

On to `COc1ccc(Cl)cc1NC(=O)c1oc(C)nc1C`, for which the B-score is -0.339.

`COC(C[C@H](O)CC(=O)COCc1ccccc1)OC`: the B-score was 0.759.

Regarding `C=CCCN(Cc1ccccc1)S(=O)(=O)c1ccccc1Br`, the B-score is 0.0805.

As to `O=C(Cn1cc(C(=O)c2cccs2)c2ccccc21)NCc1cccs1`, the B-score was -4.4 (active).

Regarding `CCOc1ccc(NC(=O)CN2CCN(CC(=O)Nc3ccc(OC)cc3)CC2)cc1`, the B-score was 1.58.

For the compound `COc1cc(OC)cc(C(=O)NC2CCN(C(=O)N3c4ccccc4Sc4ccccc43)CC2)c1`, the B-score was -3.52 (active).

In the case of `COc1ccc(Nc2nc(Cl)nc(NCc3ccco3)n2)cc1`, the B-score was -0.534.

For `CC(C)N(C(=O)COC(=O)c1ccccc1C(=O)N1CCN(c2ccc(F)cc2)CC1)C(C)C`, the B-score is 0.00273.

In the case of `CCCCn1c(CCCNC(=O)CC)nc2ccccc21`, the B-score was 1.14.

On to `CCOc1ccc(C(CCc2ccccc2)NC(=O)c2ccc(OC)c(OC)c2)cc1OCC` (centres undefined), for which the B-score was -1.85.

Consider `CC(C)N(c1ccccc1)c1ncnc(NCCC(=O)O)c1[N+](=O)[O-]`, for which the B-score was 0.156.

Source of the values: PubChem BioAssay AID449739 (Vanderbilt High Throughput Screening Facility, 2010).
